Reference: PubChem BioAssay (Tox21)
Values joined by “and” are separate entries in the source; they are usually repeats but may differ in a detail not shown here. Equal values may be shown once. Inconclusive results are not listed. Entries that show only a call come without a potency. The source holds several records for some structures; these can differ, active in one and inactive in another. Active and inactive are the calls of the source. Unless noted, the call rests on the fitted dose curve.

Assays:
[1] = Nuclear factor erythroid 2-related factor 2/antioxidant responsive element (Nrf2/ARE) small molecule agonists: qHTS cell viability counter screen in human keratinocytes (AID 1919968; active means well fitted curve in the direction sought with a large enough effect in the repeat runs; an effect the other way counts as inactive or inconclusive; further: nearly all actives have a fitted effect of over 55% in size; further: potency means the concentration at half of the fitted maximal effect)
How it was run: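 After a 5 h attachment period, ARE-reporter keratinocytes were dosed with compounds in DMSO and then cultured 23 h at 37 C. Cell viability came from CellTiter-Fluor signal read after a further 1 h.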

[2] = target: Gonadotropin-releasing hormone receptor (Homo sapiens) (UniProt P30968); assay: Human gonadotropin-releasing hormone receptor (GnRHR) small molecule agonists, calcium flux assay in GnRHR-HEK293 cells (AID 1920063); further: nearly all actives have a fitted effect of over 35% in size
Sequence of Gonadotropin-releasing hormone receptor (Homo sapiens) (P30968 whole entry, looked up): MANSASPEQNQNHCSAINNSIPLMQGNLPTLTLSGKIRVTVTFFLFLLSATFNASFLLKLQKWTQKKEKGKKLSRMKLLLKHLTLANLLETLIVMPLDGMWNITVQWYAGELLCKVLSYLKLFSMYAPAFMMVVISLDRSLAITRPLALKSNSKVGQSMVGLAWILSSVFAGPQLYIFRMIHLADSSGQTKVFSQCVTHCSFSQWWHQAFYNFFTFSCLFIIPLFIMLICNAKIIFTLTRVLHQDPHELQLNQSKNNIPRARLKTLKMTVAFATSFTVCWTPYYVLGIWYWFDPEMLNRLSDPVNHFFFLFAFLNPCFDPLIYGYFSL
How it was run: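 We seeded human GnRHR-expressing HEK293 cells for 18 hours, loaded them with calcium dye for an hour at 37 C, added test compounds, and recorded fluorescence intensity kinetically for three minutes.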

[3] = target: KiSS-1 receptor (Homo sapiens) (UniProt Q969F8); assay: Human kisspeptin (KISS1R) small molecule agonists, calcium flux assay in KISS1R-HEK293 cells (AID 1920064; active means well fitted curve in the direction sought with a large enough effect in the repeat runs; an effect the other way counts as inactive or inconclusive)
Sequence of KiSS-1 receptor (Homo sapiens) (Q969F8 whole entry, looked up): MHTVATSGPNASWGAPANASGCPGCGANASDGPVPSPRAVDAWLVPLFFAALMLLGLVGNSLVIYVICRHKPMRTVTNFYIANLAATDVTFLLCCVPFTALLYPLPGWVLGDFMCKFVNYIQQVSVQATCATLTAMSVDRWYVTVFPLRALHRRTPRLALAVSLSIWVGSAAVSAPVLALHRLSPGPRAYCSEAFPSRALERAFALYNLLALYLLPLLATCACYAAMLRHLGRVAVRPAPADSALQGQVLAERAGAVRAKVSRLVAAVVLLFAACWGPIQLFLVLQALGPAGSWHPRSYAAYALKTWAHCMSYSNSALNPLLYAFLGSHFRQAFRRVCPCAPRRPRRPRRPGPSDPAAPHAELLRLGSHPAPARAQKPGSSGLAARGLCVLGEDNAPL
How it was run: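 Kinetic calcium assay, 1 s sampling over 3 min at Ex/Em 480/540, in HEK293 cells engineered with human KISS1R; compounds delivered in DMSO after 1 h dye loading.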

[4] = G protein-coupled receptor (GPCR) small molecule agonists, calcium flux assay: HEK293 wild type cell line counter screen (AID 1920065)
How it was run: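 Calcium-sensitive dye, loaded 1 h at 37 C into cells cultured 18 h, reports compound-evoked calcium release as fluorescence (Ex/Em 480/540), measured over 3 min. Agonist mode; 15-point titrations, triplicate.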

[5] = p53 small molecule agonists, cell-based qHTS assay with human liver microsomes (AID 1963577)
How it was run: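 Cells carrying a p53-responsive bla reporter were rested 5 h (37 C, 5% CO2) before compound transfer. Human liver microsomes plus NADPH, 0.5 mg/mL final apiece, supplied metabolism during the 16 h 37 C exposure.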

[6] = p53 small molecule agonists, cell-based qHTS assay with rat liver microsomes (AID 1963578)
How it was run: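 Fluorescence from a beta-lactamase reporter under a p53 response element was measured after cells had been incubated 16 h at 37 C with test compound and rat liver microsomes plus NADPH (0.5 mg/mL final each).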

[7] = p53 small molecule agonists, cell-based qHTS assay: qHTS cell viability counter screen (AID 1963581); further: nearly all actives have a fitted effect of over 45% in size; further: potency means the concentration at half of the fitted maximal effect
How it was run: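 Following 5 h attachment, HCT-116 p53RE-bla cells took up compound for 16 h at 37 C; the reporter was read with B/G FRET substrate (2 h RT), and viability then via CellTiter-Glo ATP luminescence.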

[8] = p53 small molecule agonists, cell-based qHTS assay (AID 1963582; active means well fitted activation curve with a large enough effect in the signal ratio in the repeat runs, not every such curve was filed as active; the % refers to the signal ratio)
How it was run: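 In this cell-based concentration-response screen, a p53 response element drives beta-lactamase; cells received DMSO-borne compounds after 5 h culture and were incubated a further 16 h before FRET substrate development.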

[9] = target: 5-hydroxytryptamine receptor 2A (Homo sapiens) (UniProt P28223); assay: 5-hydroxytryptamine receptor 2A (HTR2A) small molecule antagonists, cell-based qHTS assay (AID 1963586); further: nearly all actives have a fitted effect of over 45% in size; further: potency means the concentration at half of the fitted maximal effect
Sequence of 5-hydroxytryptamine receptor 2A (Homo sapiens) (P28223 whole entry, looked up): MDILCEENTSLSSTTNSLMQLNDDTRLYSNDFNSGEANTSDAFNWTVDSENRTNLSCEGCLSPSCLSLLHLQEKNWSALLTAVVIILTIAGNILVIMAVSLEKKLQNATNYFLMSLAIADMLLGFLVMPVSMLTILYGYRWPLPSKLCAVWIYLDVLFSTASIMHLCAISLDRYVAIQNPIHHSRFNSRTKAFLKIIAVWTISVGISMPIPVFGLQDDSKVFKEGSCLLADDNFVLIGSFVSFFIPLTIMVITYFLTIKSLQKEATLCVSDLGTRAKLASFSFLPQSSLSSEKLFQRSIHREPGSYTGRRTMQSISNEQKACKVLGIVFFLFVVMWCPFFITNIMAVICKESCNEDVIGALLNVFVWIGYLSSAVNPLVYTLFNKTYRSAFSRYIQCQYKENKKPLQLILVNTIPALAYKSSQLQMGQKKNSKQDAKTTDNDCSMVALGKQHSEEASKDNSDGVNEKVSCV
How it was run: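 Antagonist-mode intracellular calcium assay: DOI (4 nM) added after 5 min compound pre-incubation at room temperature to dye-loaded HTR2A-CHO cells. Fluorescence followed for 3 min, sampled every second.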

[10] = target: 5-hydroxytryptamine receptor 2A (Homo sapiens) (UniProt P28223); assay: 5-hydroxytryptamine receptor 2A (HTR2A) small molecule agonists, cell-based qHTS assay (AID 1963587); further: nearly all actives have a fitted effect of over 30% in size; further: potency means the concentration at half of the fitted maximal effect
How it was run: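 Kinetic calcium-flux fluorescence (2 min, 1 sec intervals) after compound addition in agonist mode. HTR2A-CHO cells were cultured 18 h, then dye-loaded 1 h at 37 C.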

[11] = target: Muscarinic acetylcholine receptor M1 (Homo sapiens) (UniProt P11229); assay: Cholinergic receptor muscarinic 1 (CHRM1) small molecule antagonists, cell-based qHTS assay (AID 1963588); further: nearly all actives have a fitted effect of over 40% in size
Sequence of Muscarinic acetylcholine receptor M1 (Homo sapiens) (P11229 whole entry, looked up): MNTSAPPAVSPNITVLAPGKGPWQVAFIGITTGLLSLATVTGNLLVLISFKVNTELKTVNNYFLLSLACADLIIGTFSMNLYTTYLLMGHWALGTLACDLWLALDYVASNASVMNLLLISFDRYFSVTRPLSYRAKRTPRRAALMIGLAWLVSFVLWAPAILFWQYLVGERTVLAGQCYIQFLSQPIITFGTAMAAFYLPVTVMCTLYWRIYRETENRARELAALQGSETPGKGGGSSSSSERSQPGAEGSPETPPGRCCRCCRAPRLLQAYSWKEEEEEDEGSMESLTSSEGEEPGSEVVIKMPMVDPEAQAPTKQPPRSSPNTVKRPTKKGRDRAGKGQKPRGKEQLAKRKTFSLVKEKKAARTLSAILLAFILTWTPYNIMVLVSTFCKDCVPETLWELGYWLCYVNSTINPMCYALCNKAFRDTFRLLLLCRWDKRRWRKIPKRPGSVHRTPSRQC
How it was run: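 CHRM1-CHO calcium-flux assay, antagonist mode. Cells were seeded 18 h, dye-loaded 1 h at 37 C and given compound for 5 min at RT, then acetylcholine was added at 50nM. FDSS fluorescence was read 3 min; 15 concentrations, three runs.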

[12] = target: Muscarinic acetylcholine receptor M1 (Homo sapiens) (UniProt P11229); assay: Cholinergic receptor muscarinic 1 (CHRM1) small molecule agonists, cell-based qHTS assay (AID 1963589); further: nearly all actives have a fitted effect of over 35% in size
How it was run: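 Measures agonist-induced intracellular calcium rise. Stable human CHRM1 CHO line, 1 h dye load at 37 C, compounds from DMSO, kinetic fluorescence read.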

[13] = cAMP Responsive Elements (CRE) small molecule antagonists, cell-based qHTS assay (AID 1963591; active means well fitted inhibition curve with a large enough effect in the signal ratio in the repeat runs, not every such curve was filed as active; the % refers to the signal ratio)
How it was run: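 HEK293T cells carrying a CRE-driven beta-lactamase reporter receive compound and NKH477 (0.25 uM final) for 3 h. Fluorescence from LiveBLAzer B/G FRET substrate is read after 2 h at room temperature.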

[14] = target: Beta-2 adrenergic receptor (Homo sapiens) (UniProt P07550); assay: Adrenergic beta2 receptor (ADRB2) small molecule antagonists, cell-based qHTS assay (AID 1963592); further: series mostly up to about 92 µM; nearly all actives have a fitted effect of over 50% in size
Sequence of Beta-2 adrenergic receptor (Homo sapiens) (P07550 whole entry, looked up): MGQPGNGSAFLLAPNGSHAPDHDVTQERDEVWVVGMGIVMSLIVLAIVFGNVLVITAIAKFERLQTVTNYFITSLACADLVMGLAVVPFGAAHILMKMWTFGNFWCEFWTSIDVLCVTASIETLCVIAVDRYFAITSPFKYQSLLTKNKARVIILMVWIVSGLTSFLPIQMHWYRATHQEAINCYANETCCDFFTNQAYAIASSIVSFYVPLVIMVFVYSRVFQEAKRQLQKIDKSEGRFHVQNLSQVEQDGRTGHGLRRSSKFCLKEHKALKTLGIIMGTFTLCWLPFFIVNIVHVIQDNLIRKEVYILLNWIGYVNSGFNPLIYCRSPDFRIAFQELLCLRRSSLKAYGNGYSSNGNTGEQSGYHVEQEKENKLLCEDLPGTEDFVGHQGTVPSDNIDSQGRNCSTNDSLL
How it was run: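 Cells (CHO, stable ADRB2 overexpression) incubated 18-20hr at 37C; compounds added from DMSO; agonist mix (1nM isoproterenol, 100uM IBMX, 25uM Ro-20-1724) added; 0.5hr RT; d2-cAMP and anti-cAMP-cryptate added; 1hr RT; 665/615 nm read.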

[15] = target: D(2) dopamine receptor (Homo sapiens) (UniProt P14416); assay: Dopamine D2 receptor (DRD2) small molecule agonists, cell-based qHTS assay (AID 1963594); further: nearly all actives have a fitted effect of over 35% in size
Sequence of D(2) dopamine receptor (Homo sapiens) (P14416 whole entry, looked up): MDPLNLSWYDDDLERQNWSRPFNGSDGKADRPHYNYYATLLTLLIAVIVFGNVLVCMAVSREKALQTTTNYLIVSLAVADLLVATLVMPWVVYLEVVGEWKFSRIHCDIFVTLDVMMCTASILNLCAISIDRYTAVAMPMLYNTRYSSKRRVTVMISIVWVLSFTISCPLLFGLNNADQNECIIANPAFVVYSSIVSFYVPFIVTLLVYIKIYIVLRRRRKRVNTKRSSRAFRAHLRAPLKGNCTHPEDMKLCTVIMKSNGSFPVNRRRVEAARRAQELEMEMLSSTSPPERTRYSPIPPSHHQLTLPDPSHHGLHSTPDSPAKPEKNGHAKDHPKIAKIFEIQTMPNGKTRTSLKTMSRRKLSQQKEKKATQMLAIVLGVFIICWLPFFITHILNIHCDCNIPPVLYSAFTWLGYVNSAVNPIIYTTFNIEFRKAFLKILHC
How it was run: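 cAMP accumulation in DRD2-HEK293 cells measured by HTRF after 1 h detection; compounds added 10 min before NKH477 (200nM […]) forskolin-analogue stimulation, 30 min at room temperature, with Ro20-1724 present at 0.1 mM final.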

[16] = target: D(2) dopamine receptor (Homo sapiens) (UniProt P14416); assay: Dopamine D2 receptor (DRD2) small molecule antagonists, cell-based qHTS assay (AID 1963595; active means well fitted inhibition curve with a large enough effect in the signal ratio in the repeat runs, with a control signal flat; the % refers to the signal ratio)
How it was run: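 Readout: HTRF cAMP, cAMP-d2 competing with cellular cAMP for anti-cAMP cryptate, read after 1 h. Cells: DRD2-HEK293. Conditions: 0.1 mM Ro20-1724, 12 nM quinpirole, 200 nM NKH477, 30 min RT.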

[17] = p53 small molecule agonists, cell-based qHTS assay with human liver microsomes: qHTS cell viability counter screen (AID 1963579); further: nearly all actives have a fitted effect of over 45% in size; further: potency means the concentration at half of the fitted maximal effect
How it was run: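 Seed p53RE-bla cells at 4,000 per well; incubate 5 h at 37 C; add compound, human liver microsomes and NADPH; incubate 16 h at 37 C; add CellTiter-Glo; after 30 min at room temperature, read luminescence.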

[18] = p53 small molecule agonists, cell-based qHTS assay with rat liver microsomes: qHTS cell viability counter screen (AID 1963580); further: nearly all actives have a fitted effect of over 45% in size; further: potency means the concentration at half of the fitted maximal effect
How it was run: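 HCT-116 p53RE-bla, 4,000 cells/well, 5 h pre-incubation; cpd + rat liver microsomes 0.5 mg/mL + NADPH 0.5 mg/mL (final); 16 h, 37 C; CellTiter-Glo, 30 min RT; luminescence.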

[19] = cAMP Responsive Elements (CRE) small molecule agonists, cell-based qHTS assay (AID 1963590)
How it was run: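 A CRE-responsive beta-lactamase reporter in HEK 293T cells was used. Treatment ran 3 h at 37 C; detection used LiveBLAzer B/G FRET substrate for 2 h at room temperature.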

[20] = target: Beta-2 adrenergic receptor (Homo sapiens) (UniProt P07550); assay: Adrenergic beta2 receptor (ADRB2) small molecule agonists, cell-based qHTS assay (AID 1963593);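 further: CHO cells stably overexpressing human ADRB2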
How it was run: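 CHO cells stably over-expressing ADRB2 were plated overnight at 37C, then dosed with compounds plus a stimulation mix containing 100uM IBMX and 25uM Ro-20-1724 for 0.5hr at room temperature. cAMP was measured by HTRF competition, 1hr.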

| SMILES | Potency [1] | Potency [2] | Potency [3] | Potency [4] | Potency [5] | Potency [6] | Potency [7] | Potency [8] | Potency [9] | Potency [10] | Potency [11] | Potency [12] | Potency [13] | Potency [14] | Potency [15] | Potency [16] | Potency [17] | Potency [18] | Potency [19] | Potency [20] |
| --- | --- | --- | --- | --- | --- | --- | --- | --- | --- | --- | --- | --- | --- | --- | --- | --- | --- | --- | --- | --- |
| OC1CCCCCCCCCCC1 | inactive | inactive | inactive | inactive | inactive | inactive | inactive | inactive | inactive | 6.23 µM (active) | inactive | inactive | inactive | inactive | inactive | inactive |  |  |  |  |
| CCOC(=O)[C@H](CCc1ccccc1)N[C@@H](C)C(=O)N1Cc2ccccc2C[C@H]1C(=O)O | inactive | inactive | inactive | inactive | inactive | inactive |  | inactive |  |  |  |  | inactive | inactive | inactive | inactive | inactive | inactive | inactive | inactive |
| OC1CCCC1 | inactive | inactive | inactive | inactive |  |  | inactive |  | inactive | inactive | inactive | inactive | inactive |  | inactive | inactive | inactive | inactive | inactive | inactive |
| Cc1ccc(S(=O)(=O)NC(=O)NC2CCCCCCC2)cc1 | inactive | inactive | inactive | inactive | inactive | inactive | inactive | inactive | inactive | inactive | inactive | inactive | inactive | inactive | inactive | inactive | inactive |  | inactive | inactive |
| COC(=O)c1ccc(C(=O)OC)cc1 | 2.47 µM (active) and inactive | inactive | inactive | inactive | inactive | inactive |  | inactive | inactive | inactive | inactive | inactive | inactive | inactive | inactive |  | inactive | 18.5 µM (active) and inactive | inactive |  |
| CC(C)(C)NC(=O)[C@@H]1CN(Cc2cccnc2)CCN1C[C@@H](O)C[C@@H](Cc1ccccc1)C(=O)N[C@H]1c2ccccc2C[C@H]1O | inactive | inactive | inactive | inactive |  |  | inactive | inactive |  |  |  |  |  |  | inactive | inactive |  |  | inactive | inactive |
| O=C(c1ccc(OCCN2CCCCC2)cc1)c1c(-c2ccc(O)cc2)sc2cc(O)ccc12 | 34.4 µM (active) and 30.6 µM (active) | inactive | inactive | inactive | inactive |  | 36.4 µM (active) and inactive |  |  |  |  |  |  | inactive | inactive | inactive | 45.8 µM (active) and inactive | inactive |  | inactive |
| CCCSc1ccc2nc(NC(=O)OC)[nH]c2c1 | inactive | inactive | inactive | inactive | inactive | inactive |  |  |  |  |  |  | inactive | inactive |  | inactive | inactive | inactive |  |  |
| NCCNCCNCCN | inactive | inactive | inactive | inactive | inactive |  | inactive | inactive | inactive | inactive | inactive | inactive | inactive | inactive | inactive | inactive | inactive | inactive |  | inactive |
| CCOC(=O)CC(C)=O | inactive | inactive | inactive | inactive |  |  | inactive |  | inactive | inactive | inactive | inactive | inactive | inactive |  | inactive | inactive | inactive | inactive |  |
| CCCCCC/C(C=O)=C\c1ccccc1 | inactive | inactive | inactive | inactive |  |  | inactive |  | inactive |  | inactive | inactive |  | inactive |  | inactive | inactive | inactive | inactive | inactive |
| O | inactive | inactive | inactive | inactive | inactive |  | inactive | inactive |  |  |  |  | inactive |  | inactive | inactive | inactive |  | inactive | inactive |
| Cc1ccccc1C(N)=O | inactive | inactive | inactive | inactive | inactive | inactive | inactive | inactive | inactive | inactive | inactive | inactive | inactive | inactive | inactive | inactive |  | inactive | inactive | inactive |
| C=CC(C)(CCC=C(C)C)OC=O (centres undefined) | inactive | inactive | inactive | inactive | inactive | inactive | inactive | inactive | inactive | inactive | inactive | inactive | inactive | inactive | inactive | inactive | inactive |  | inactive | inactive |
| N[C@@H](Cc1c[nH]c2ccc(O)cc12)C(=O)O | inactive | inactive | inactive | inactive |  |  | inactive |  | 364 nM (active) and 6.5 µM (active) | 599 nM (active) and 8.49 µM (active) | inactive | inactive |  | inactive | inactive | inactive | inactive | inactive | inactive |  |
| CC(=O)O[C@H]1C[C@@H]2CC[C@@]1(C)C2(C)C | inactive | inactive | inactive | inactive | inactive |  | inactive | inactive | inactive |  | inactive | inactive | inactive | inactive | inactive | inactive | inactive | inactive | inactive |  |
| CCCCCCC(C)(C)C(=O)O | inactive | inactive | inactive | inactive |  | inactive | inactive | inactive | inactive | inactive | inactive | inactive |  | inactive | inactive | inactive | inactive | inactive | inactive | inactive |
